High-throughput results deposited in PubChem by The Scripps Research Institute Molecular Screening Center.
DAX1 inh-1: inhibits human nuclear receptor DAX1. P51843. HEK293 Gal4-DAX1 luciferase reporter, luminescence. inhibition, % at 6.75 µM. 0.99% of 340,000 active. AID 504766;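 active means inhibition above the mean over all tested compounds plus 3 SD, cut at about 4.2% in these data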;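 further: inhibition shows as a rise in luminescence from relieved DAX1 repression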
Target sequence (P51843 207-470 limits assumed): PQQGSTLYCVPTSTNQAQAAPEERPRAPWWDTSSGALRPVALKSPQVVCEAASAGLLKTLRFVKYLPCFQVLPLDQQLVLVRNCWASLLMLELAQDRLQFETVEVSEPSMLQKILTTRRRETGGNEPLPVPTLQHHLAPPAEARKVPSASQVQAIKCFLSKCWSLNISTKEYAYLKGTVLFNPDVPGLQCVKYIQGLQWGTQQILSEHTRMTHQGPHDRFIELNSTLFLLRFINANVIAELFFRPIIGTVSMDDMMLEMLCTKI
ssDAF-12 act: S. stercoralis DAF-12 activation, primary screen | HEK293 ssDAF-12/GRIP1 lit1-tk-luc reporter, luminescence; % of 3 µM dafachronic acid response | activation, % at 6.8 µM | 1% of 370,000 active;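 active means activation above the mean over all tested compounds plus 3 SD, cut at about 0.9% in these data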
hgDAF-12 ag: hgDAF-12 agonism, primary luciferase screen. HEK293 GAL4-hgDAF12 UAS-luciferase reporter, agonist luminescence; normalized to butyrate control. activation, % at 6.8 µM. 1.8% of 370,000 active;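 active means activation above a cutoff set at the mean of all screened compounds plus 3 SD, cut at about 10% in these data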
hcDAF12 agonist: activates DAF-12 receptor from parasite H. contortus. HEK293 hcDAF-12 lit1-tk-luc reporter, luminescence; 0% DMSO, 100% Δ7-dafachronic acid. activation, % at 6.8 µM. 1.4% of 370,000 active. AID 652067;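 active means activation above the mean of all tested compounds plus 3 SD, cut at about 5.5% in these data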
DAX1 inh-2: blocks DAX1 repression of SF-1 activated StAR promoter | HEK293T StAR-luciferase reporter, SF-1/DAX-1 repression relief | inhibition, % at 6.8 µM | 1.1% of 370,000 active | AID 652010;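 active means inhibition above the mean over all tested compounds plus 3 SD, cut at about 3.6% in these data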;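 further: higher inhibition means more luminescence from relief of DAX-1 repression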
Each line names hits and unclear results; the compound was inactive in the other large screens. Sampled rows, rich in hits. Any-hit rate of the full collection: about 4.1%.

Cc1ccc(C(=O)C2CCN(CC(=O)N3CCOCC3)CC2)cc1	none (no result: DAX1 inh-1)
COc1ccc(-c2cc(-c3cc(OC)ccc3O)[nH]n2)cc1	hgDAF-12 ag 13
Clc1ccc(-n2c(SCc3cccc4ccccc34)nnc2-c2ccccn2)cc1	none (no result: DAX1 inh-1)
O=c1c(OC2OC(CO)C(O)C(O)C2OC2OC(CO)C(O)C(O)C2O)c(-c2ccc(O)cc2)oc2cc(O)cc(O)c12 (centres undefined)	DAX1 inh-1 4.6
O=C(CN1C(=O)CCC1=O)NC(=O)NC1CCCC1	DAX1 inh-1 4.6
N/C(=N\OC(=O)c1ccco1)c1cccc(Br)c1	hcDAF12 agonist 6.1
O=C(COCc1ccccc1)NC1CCCCN(Cc2cccc(Cl)c2)C1=O (centres undefined)	none (no result: DAX1 inh-1)
O=C(c1ccc2c(c1)OCCCO2)c1cccs1	hgDAF-12 ag 10
CSc1n[nH]c(=O)n1C1CCCCC1	DAX1 inh-1 6.0
CCCCCc1ccc(-c2ccc(/C=C/C(=O)O)cc2)nc1	none
Cc1noc(C)c1NC(=O)N(C)C[C@H]1OCc2cnnn2CCCC(=O)N([C@H](C)CO)C[C@@H]1C	ssDAF-12 act 1.3
CC(C)c1ccc(NC(=O)CSc2nnc(-c3ccco3)n2C)cc1	none (no result: DAX1 inh-1)
COc1ccc(N2C(=O)CC(Sc3nc(C)cc(C)n3)C2=O)cc1OC (centres undefined)	none
C/C(=N\N1C(=O)c2ccccc2NC1c1ccco1)c1ccccc1O (centres undefined)	DAX1 inh-1 6.1
CCc1ccc(C2C3=C(CCCC3=O)OC3=C2C(=O)CCC3)cc1	none
Cc1ccccc1NC(=O)NCCc1ccc(Cl)cc1	none
Cc1cc(N2CCCN(C)CC2)nc2cc(Cl)ccc12	ssDAF-12 act 1.1
Cc1cc(NC(=O)Nc2ccc3c(ccn3C)c2)sn1	hgDAF-12 ag 11
C=CCSc1[nH]c(=O)cc(C)c1C(N)=O	DAX1 inh-1 5.1
Fc1ccc(CN2CCN(c3ncc(Cc4ccccc4)cn3)CC2)c(Cl)c1	none (no result: DAX1 inh-1)
O=C(Nc1ccccn1)c1ccc2c(c1)OCCO2	hgDAF-12 ag 13, DAX1 inh-2 4.2
CC(C)n1nnnc1C1c2ccccc2OCC(=O)N1Cc1cccc(C(F)(F)F)c1 (centres undefined)	none (no result: DAX1 inh-1)
COc1cc(/C=N/NS(=O)(=O)c2ccc(C)cc2)ccc1OCc1ccc(C(=O)O)cc1	hgDAF-12 ag 13.2
O=C(c1ccc(CSc2nc3ccncc3[nH]2)cc1)N1CCCCCC1	hgDAF-12 ag 13
O=C(C[n+]1ccccc1)N1c2ccccc2Sc2ccccc21	DAX1 inh-1 4.5
CCC(=O)c1ccc(OCC(=O)O)cc1	none
Cc1ccc(C(=O)Nc2c3c(nn2-c2ccccc2)CS(=O)(=O)C3)cc1C	hcDAF12 agonist 5.8
CCNC(=O)C[C@H]1CC[C@H]2[C@@H](COc3ccc(NC(=O)c4ccc5c(c4)OCO5)cc3C(=O)N2C)O1	none (no result: DAX1 inh-1)
Oc1ccc2ccccc2c1CNc1ccccc1	ssDAF-12 act 1.7
COc1ccc(Nc2nc(-c3sc(N)nc3C)cs2)cc1	none
O=C(c1cc(Br)cc(Br)c1)N1CCC(Oc2cccnc2)CC1	none (no result: DAX1 inh-1)
O=C(NCC(O)c1ccccc1)c1cccs1 (centres undefined)	hgDAF-12 ag 12.0
C=CCCC(=O)N1CCC(C(=O)NC2CCCc3ccccc32)CC1 (centres undefined)	none (no result: DAX1 inh-1)
CC1CC(O)C(C)CN1 (centres undefined)	DAX1 inh-1 5.4
O=C(CSc1nc2[nH]ncc2c(=O)[nH]1)Nc1nccs1	ssDAF-12 act 7.5 (no result: DAX1 inh-1)
Cc1[nH]n(-c2ccccc2)c(=O)c1C(c1cccc([N+](=O)[O-])c1O)c1c(C)[nH]n(-c2ccccc2)c1=O	none
C[C@@H]1OCN(C)[C@H]2C[C@H]3c4[nH]c5cccc(-c6ccccc6)c5c4CCN3C[C@@H]12	none (no result: DAX1 inh-1)
COC(=O)C(C)Oc1ccc(-c2nccc(-c3cccs3)n2)cc1 (centres undefined)	none
CC(C)(C)c1ccc(NC(=S)NCc2cccnc2)cc1	DAX1 inh-1 5.2
O=C(/C=C/c1cccc([N+](=O)[O-])c1)N1CCN(C(=O)c2ccco2)CC1	none
COc1cccc([C@@H](NC(=O)C(F)(F)F)[C@@H]2CCCC=C2c2ccccc2)c1	none (no result: DAX1 inh-1)
O=C(CCc1nnc(C2(c3ccc(Cl)cc3)CCC2)o1)NC1CC1	none
CCOc1ccc(N(CC(=O)Nc2ccc(C)cc2)S(C)(=O)=O)cc1	hgDAF-12 ag 12
